# Assay outcomes: PubChem, several laboratories
# A selection: hits, their analogues and other compounds. The true share with any hit is near 0.99%.
# Cardiac RTF inh: cardiac RTF calcium desensitization; P19429+P45379; IANBD-labeled cardiac RTF, Ca2+ fluorescence; inhibition, % at 7.15 µM; actives 0.12% (n = 340,000); AID 493244;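 active = inhibition above the mean inhibition of all tested compounds plus 3 SD, cut at about 17% in these data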;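 also: assay run at fixed EC70 calcium of 1.6 mM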
# C-LANA FP: blocks KSHV LANA C-terminal domain binding to DNA | MBP-C-LANA/FAM-LBS DNA binding, fluorescence polarization | inhibition, % at 9 µM | actives 0.078% (n = 340,000);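 active = highest replicate inhibition at or above 60% at 9 µM, even if other replicates fall short; inactive = all replicates below 60% inhibition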;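 also: 0% = neutral control wells and 100% = 4 µM acridine orange control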
# LANA-H2A inh: blocks KSHV LANA binding to histone H2A/H2B. actives 0.6% (n = 320,000). cell-free LANA-H2A/H2B peptide, fluorescence polarization. Q9QR71. inhibition, % (test concentration not listed). AID 2629; in the data active = inhibition mostly above about 10%, no sharp cut-off; inactive = mostly below about 6.7%
# Target sequence (Q9QR71 whole entry, looked up): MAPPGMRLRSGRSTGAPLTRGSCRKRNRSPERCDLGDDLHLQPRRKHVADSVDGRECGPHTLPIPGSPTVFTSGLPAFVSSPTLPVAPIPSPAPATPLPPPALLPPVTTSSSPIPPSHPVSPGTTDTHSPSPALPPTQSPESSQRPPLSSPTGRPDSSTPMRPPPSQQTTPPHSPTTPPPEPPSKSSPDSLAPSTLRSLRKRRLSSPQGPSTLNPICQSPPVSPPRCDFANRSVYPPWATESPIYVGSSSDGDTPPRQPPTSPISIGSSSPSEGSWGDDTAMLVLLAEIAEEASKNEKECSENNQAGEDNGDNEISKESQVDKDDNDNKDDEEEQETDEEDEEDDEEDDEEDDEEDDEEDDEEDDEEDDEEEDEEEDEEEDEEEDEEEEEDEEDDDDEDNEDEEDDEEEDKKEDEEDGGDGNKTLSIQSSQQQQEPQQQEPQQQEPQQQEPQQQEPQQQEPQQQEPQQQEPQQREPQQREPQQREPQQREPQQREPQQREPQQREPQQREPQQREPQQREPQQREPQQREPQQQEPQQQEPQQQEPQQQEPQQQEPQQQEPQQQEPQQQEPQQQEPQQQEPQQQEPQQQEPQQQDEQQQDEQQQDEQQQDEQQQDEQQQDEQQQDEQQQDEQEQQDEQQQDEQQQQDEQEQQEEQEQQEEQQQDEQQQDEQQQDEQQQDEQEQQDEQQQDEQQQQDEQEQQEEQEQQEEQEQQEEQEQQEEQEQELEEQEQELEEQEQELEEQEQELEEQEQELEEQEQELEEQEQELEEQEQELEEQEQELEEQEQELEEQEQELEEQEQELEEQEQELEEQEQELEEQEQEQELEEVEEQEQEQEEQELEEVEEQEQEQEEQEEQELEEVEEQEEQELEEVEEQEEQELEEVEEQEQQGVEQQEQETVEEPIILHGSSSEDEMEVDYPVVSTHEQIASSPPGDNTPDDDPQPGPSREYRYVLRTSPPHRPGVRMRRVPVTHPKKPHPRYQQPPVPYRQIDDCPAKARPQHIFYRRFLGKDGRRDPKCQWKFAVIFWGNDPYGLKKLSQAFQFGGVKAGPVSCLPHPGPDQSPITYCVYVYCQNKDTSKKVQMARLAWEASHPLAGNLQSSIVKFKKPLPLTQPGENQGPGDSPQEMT
# Keap1-Nrf2 PPI: Keap1-Nrf2 (human) interaction inhibition | AID 504523 | inhibition, % at 9.4 µM | Q14145 | Keap1 Kelch-Nrf2 peptide fluorescence polarization, 1536-well | actives 0.15% (n = 340,000); in the data active = inhibition above about 12%; inconclusive = no clear call, values can overlap the other calls; inactive = below about 7.3%;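 also: human Keap1 Kelch domain with fluorescein labeled Nrf2 9mer peptide probe; 0% = neutral control wells and 100% = peptide positive control; higher means more block of Keap1 binding to Nrf2 peptide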
# RTF Ca sens act: cardiac RTF calcium sensitization | AID 493008 | P19429+P45379 | actives 0.24% (n = 340,000) | IANBD-labeled TnC RTF fluorescence at EC20 calcium; 0% EC20 calcium, 100% full calcium | activation, % at 7.2 µM;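 active = activation above the mean over all tested compounds plus 3 SD, cut at about 30% in these data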;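 also: rise in fluorescence read as greater calcium sensitivity of cardiac thin filaments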
# The depositor's hits bear a star; i = inactive; ? = inconclusive; / = not tested or not shown; + = active, no number; ! = repeats disagree.
SMILES,Cardiac RTF inh,C-LANA FP,LANA-H2A inh,Keap1-Nrf2 PPI,RTF Ca sens act
CCOC(=O)c1cc(C#N)c(SCC(=O)c2cc(C#N)c(SC)nc2C)[nH]c1=O,-72,31,4,9,58*
Cc1ccc(Nc2nc3ccccc3c(=O)[nH]2)cc1C,-12,-1,-6,-3,12
COc1ccccc1-c1cc(C(=O)NCCN2CCOCC2)no1,-2,1,16*,2,3
CCCN1C(=O)/C(=C/C=C2\N(CC)c3ccccc3C2(C)C)SC1=S,-69,-1,-1,-46,52*
COc1cccc(C(C)NC(=O)c2c(F)cccc2Cl)c1 (stereo unspecified),-6,-3,1,-6,9
CC1CCCN(Cc2nc3c(c(=O)n(C)c(=O)n3C)n2CC(N)=O)C1 (stereo unspecified),-2,0,13*,-1,-1
CC1CCN(C(=O)CCNS(=O)(=O)c2ccc(Br)cc2)CC1,-4,0,24*,-1,3
N#Cc1ccccc1NC(=O)CSc1nnc(-c2ccncc2)o1,-25,0,13*,-1,3
O=C(N=Nc1c(O)[nH]c2ccccc12)Nc1ccccc1,-6,-2,/,-6,0
O=C(N/N=C1\C(=O)c2cccc3cccc1c23)c1ccc(O)cc1,2,5,+,1,1
Cc1cc(Br)c2c(c1)C(O)(N1CCCCC1C)C(=O)N2 (stereo unspecified),-3,0,-1,-5,30*
COc1ccc(N/C=C/C(=O)c2ccc(OC)c(OC)c2)cc1,-7,2,5,0,3
Cc1cc(C)c(S(=O)(=O)Nc2ccc(C(N)=O)cc2)c(C)c1,-7,-2,-1,-5,13
CS(=O)(=O)c1ccc2nc(NC(=O)CCNC(=O)c3ccc(Cl)cc3)sc2c1,-6,/,/,/,2
Cc1cnc(C(=O)OCC(=O)Nc2ccc(OCc3ccccc3)cc2)cn1,-5,-1,3,0,-3
O=C(NC1CCCCC1)C(c1ccco1)N(Cc1ccco1)C(=O)c1ccco1 (stereo unspecified),1,1,1,-11,9
COc1ccc(Oc2coc3cc(OC(=O)/C=C/c4ccccc4)ccc3c2=O)cc1,-41,-1,/,3,-2
C=CCN1C(=O)/C(=C\C=C2\N(C)c3ccccc3C2(C)C)SC1=S,-31,-2,-2,-14,51*
CC(Sc1ccc(S(=O)(=O)N2CCOCC2)cn1)C(=O)Nc1ccc(Cl)cc1Cl (stereo unspecified),-3,-1,24*,-7,2
CC(=O)Nc1ccc(N2C(=O)c3cccc4c(O)ccc(c34)C2=O)cc1,i,36,14,2,609*
CC(=O)NCCSCCNC(C)=O,6,4,-1,-4,5
Nc1c(/C=C2/C=CC(=O)C(O)=C2)c(=O)nc2sc(CC(=O)N3CCCCC3)nn12,5,108*,8,-3,-9
CC1OC(OC2C(Oc3c(-c4ccc(O)cc4)oc4cc(O)cc(O)c4c3=O)OC(COC3O[C@@H](C)[C@H](O)[C@@H](O)C3O)C(O)C2O)C(O)C(O)C1O (stereo partly specified),-4,3,-15,-2,-1
COc1cccc(CNC(=O)C2CCN(c3nn4c(=O)cc(C)nc4s3)CC2)c1,0,0,-2,1,-3
O=C(NCCCO)c1ccc2nc(-c3ccco3)c(-c3ccco3)nc2c1,10,68*,/,-2,0
SMILES,Cardiac RTF inh,C-LANA FP,LANA-H2A inh,Keap1-Nrf2 PPI,RTF Ca sens act
CCOc1ccc(CN2CCN(C(=O)c3ccco3)CC2)cc1,4,4,6,-5,-4
COc1ccc(-c2noc(COc3ccc(C)c(C)c3)n2)cc1OC,-5,1,-3,4,-5
C[C@H](CO)N1C[C@H](C)[C@@H](CN(C)C(=O)Nc2ccc(C(F)(F)F)cc2)Oc2ccc(NC(=O)Nc3ccccc3)cc2C1=O,-7,1,143*,-3,-5
CCN(CCn1cccn1)C(=O)c1cc(COc2ccccc2SC)on1,-2,1,6,4,-1
N[C@@H](C(=O)N[C@@H]1C(=O)N2C(C(=O)O)=C(Cl)CS[C@H]12)c1ccccc1,-16,7,1,-2,4
CN1C(=O)/C(=C\C=C2/CCCN2C)N(C)C1=S,-19,0,6,-18,16
COc1cccc(/C=N/c2nc3ccccc3[nH]2)c1O,4,3,0,-1,187*
N=C1/C(=C\c2coc3ccc(O)cc3c2=O)C(=O)N=C2SC=CN12,-218,27,-1,-8,152*
CN1C=CC=C/C1=C1/N=C(c2ccccc2)OC1=O,0,0,-6,-1,10
CC(=O)Nc1ccc(S(=O)(=O)N[C@@H](C)C(=O)N(C)Cc2cccs2)cc1,-2,1,5,0,-4
CC(C)OCCCNC(=O)CN1C(=O)COc2ccc(S(=O)(=O)N3CCCCCC3)cc21,2,1,/,3,-2
O=C(NCc1ccco1)C1CCC(N2C(=O)c3ccccc3C2=O)CC1 (stereo unspecified),-7,0,23*,-3,5
N#C/C(=C\c1ccc(N2CCCCC2)o1)C(=O)Nc1cccc(Br)c1,-155,-5,1,-9,146*
Cc1ccc(NC(=O)C2CCCN(C3=NS(=O)(=O)c4ccccc43)C2)c(O)c1 (stereo unspecified),-1,0,-3,4,4
COc1ccc(N(CC(=O)Nc2ccc3c(c2)OCO3)S(=O)(=O)c2c(C)nn(C)c2C)cc1,-2,0,5,0,0
O=C(O)c1ccc(NC2=C(Cl)C(=O)c3ccccc3C2=O)cc1,0,4,-7,9.3*,5
CCN1C(=NCC(C)C)N[C@@H](c2cccc(C(F)(F)F)c2)C(C(=O)OC)=C1C,-5,0,13*,-5,5
O=C(CSC1=NNC(c2ccccn2)S1)Nc1ccccc1 (stereo unspecified),0,0,2,-4,0
N#Cc1cc([N+](=O)[O-])ccc1Oc1ccc(-c2nnco2)cc1,-17,-1,-1,-1,-5
Cc1ccc(C(=O)COC(=O)CSc2cccc3cccnc23)c(C)c1,0,2,17*,2,0
Cn1cc(/C=N\NC(=O)c2cccs2)c2ccccc21,2,-1,17*,1,2
Oc1c(Br)cc(/C=N/n2c(-c3ccccc3)n[nH]c2=S)c(O)c1Br,-4,24,-2,24*,-2
CC(C)(C)C(=O)/C=c1\[nH]c(=O)/c(=C\c2ccc(F)cc2)s1,-3,-1,2,-1,2
Oc1ccccc1CNc1cnc2ccccc2c1,2,-1,20*,-8,4
